In assay [1] the test system is Sodium/Iodide Symporter (NIS), SLC5A5 (gene 6528). The assay is described as follows: CPHEA_Stoker_NIS_Inhibition_RAIU: CPHEA's Radioactive Iodide Uptake (RAIU) Assay for Sodium/Iodide Symporter (NIS) Inhibition, Stoker and Laws Labs (AID 2283841). An outline of the steps: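 Test chemicals, six concentrations from 0.001 to 100uM in 0.5% DMSO, were co-incubated with carrier-free 125I (final 329pM) on hNIS-HEK293T-EPA monolayers in pH 7.4 HEPES-buffered HBSS. Plates stood 2 hours at room temperature, then were washed cold and counted.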

Assay [2] deals with frog Estrogen Receptor (ER), gene 398734. Description: ATG_frER1_XSP2: Attagene TRANS-FACTORIAL Multi-Species (XSP2) HepG2 Assay for frog Estrogen Receptor (ER) (AID 2283821).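 Further: hits raise reporter mRNA above DMSO baseline so potency means agonist or activator.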 The essentials:
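Steps: transfect HepG2 with multiple reporter transcription units; treat with chemical for 24 h; isolate RNA, reverse-transcribe, PCR-amplify, label with 6-FAM, digest with HpaI; resolve fragments by capillary electrophoresis. Signal is scored against DMSO.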

Assay [3] relates to zebrafish Estrogen Receptor (ER2b), gene 317733. Description: ATG_zfER2b_XSP2: Attagene TRANS-FACTORIAL Multi-Species (XSP2) HepG2 Assay for zebrafish Estrogen Receptor (ER2b) (AID 2283823).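 Further: fitted upward as reporter gain over DMSO so potency reflects activation.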 The essentials:
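Transfect HepG2 with GAL4-UAS reporter constructs; dose chemicals, 24 h; isolate RNA, RT-PCR, FAM-label, HpaI digest; capillary electrophoresis. Gain-of-signal vs DMSO.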

Assay [4] concerns frog Estrogen Receptor (ER2), gene 100174814. The assay is described as follows: ATG_frER2_XSP2: Attagene TRANS-FACTORIAL Multi-Species (XSP2) HepG2 Assay for frog Estrogen Receptor (ER2) (AID 2283828). An outline of the steps:
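Multiplexed transactivation in HepG2: frog estrogen receptor fused to Gal4 drives a UAS reporter. Signal is reporter mRNA after 24 h treatment.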

The target in assay [5] is Peroxisome proliferator-activated receptor gamma (Homo sapiens) (UniProt P37231). Description: ATG_hPPARg_XSP2: Attagene TRANS-FACTORIAL Multi-Species (XSP2) HepG2 Assay for human Peroxisome Proliferator-activated Receptor gamma (PPARg) (AID 2283829).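 Further: actives raise reporter mRNA above DMSO so AC50 reflects PPARg activation.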 An outline of the steps: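 Transient MRTU transfection, HepG2; TRANS format (exogenous NR-Gal4 chimeras). 24 h chemical exposure with 3 nM 6-alpha-fluorotestosterone and 1.5 nM norgestrel present. Readout: reporter mRNA via RT-PCR/CE fluorescence, up-direction vs DMSO.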
Peroxisome proliferator-activated receptor gamma (Homo sapiens), sequence (P37231 whole entry, looked up, the tested form may be a part): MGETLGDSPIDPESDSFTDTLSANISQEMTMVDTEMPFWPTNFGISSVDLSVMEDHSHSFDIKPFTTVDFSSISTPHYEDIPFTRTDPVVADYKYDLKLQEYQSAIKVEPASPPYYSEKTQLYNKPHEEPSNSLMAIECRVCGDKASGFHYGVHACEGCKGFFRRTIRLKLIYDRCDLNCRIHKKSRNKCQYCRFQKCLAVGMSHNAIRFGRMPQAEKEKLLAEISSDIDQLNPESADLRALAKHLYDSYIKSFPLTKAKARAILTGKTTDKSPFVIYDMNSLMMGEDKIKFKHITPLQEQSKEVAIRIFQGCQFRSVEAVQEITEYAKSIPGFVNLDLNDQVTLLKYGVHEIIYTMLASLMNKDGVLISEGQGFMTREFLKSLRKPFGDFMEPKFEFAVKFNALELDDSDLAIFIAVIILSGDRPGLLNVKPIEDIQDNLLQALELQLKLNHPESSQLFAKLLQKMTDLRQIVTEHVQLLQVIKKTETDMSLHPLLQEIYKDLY

The target in assay [6] is mouse Peroxisome Proliferator-activated Receptor gamma (PPARg), Pparg (gene 19016) (UniProt P37238). Description: ATG_mPPARg_XSP2: Attagene TRANS-FACTORIAL Multi-Species (XSP2) HepG2 Assay for mouse Peroxisome Proliferator-activated Receptor gamma (PPARg) (AID 2283830).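 Further: hits are gains in reporter mRNA above DMSO so AC50 marks activation.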 An outline of the steps:
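HepG2 cells transiently transfected with GAL4-UAS reporter units for chimeric NR-Gal4 proteins including mouse PPARg, exposed 24 h; medium contained 3 nM 6-alpha-fluorotestosterone and 1.5 nM norgestrel. Reporter mRNA quantified by RT-PCR, HpaI digestion and capillary electrophoresis, vs DMSO.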

Assay [7] addresses Nuclear receptor subfamily 1 group I member 2 (Mus musculus) (UniProt O54915). The assay is described as follows: ATG_mPXR_XSP2: Attagene TRANS-FACTORIAL Multi-Species (XSP1) HepG2 Assay for mouse Pregnane X Receptor (PXR) (AID 2283831). The essentials:
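Transient HepG2 transfection, multiplexed GAL4-UAS reporters, NR-GAL4 chimeras. 24 h compound exposure. Readout: reporter mRNA, RT-PCR, fluorescent capillary electrophoresis; positive direction vs DMSO baseline.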

The target of assay [8] is zebrafish Thyroid Hormone Receptor alpha (TRa), thraa (gene 30670) (UniProt Q98867). Description: ATG_zfTRa_XSP2: Attagene TRANS-FACTORIAL Multi-Species (XSP1) HepG2 Assay for zebrafish Thyroid Hormone Receptor alpha (TRa) (AID 2283832).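 Further: actives raise zebrafish TRa-Gal4 reporter transcript above DMSO baseline.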 The essentials: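 Transient transfection of human HepG2 with GAL4-UAS reporter units, then 24 h chemical treatment. RNA isolated, reverse-transcribed, PCR-amplified, FAM-labelled, HpaI-digested and run on capillary electrophoresis. Gain-of-signal relative to DMSO.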
zebrafish Thyroid Hormone Receptor alpha (TRa), thraa (gene 30670), sequence (Q98867 whole entry, looked up, the tested form may be a part): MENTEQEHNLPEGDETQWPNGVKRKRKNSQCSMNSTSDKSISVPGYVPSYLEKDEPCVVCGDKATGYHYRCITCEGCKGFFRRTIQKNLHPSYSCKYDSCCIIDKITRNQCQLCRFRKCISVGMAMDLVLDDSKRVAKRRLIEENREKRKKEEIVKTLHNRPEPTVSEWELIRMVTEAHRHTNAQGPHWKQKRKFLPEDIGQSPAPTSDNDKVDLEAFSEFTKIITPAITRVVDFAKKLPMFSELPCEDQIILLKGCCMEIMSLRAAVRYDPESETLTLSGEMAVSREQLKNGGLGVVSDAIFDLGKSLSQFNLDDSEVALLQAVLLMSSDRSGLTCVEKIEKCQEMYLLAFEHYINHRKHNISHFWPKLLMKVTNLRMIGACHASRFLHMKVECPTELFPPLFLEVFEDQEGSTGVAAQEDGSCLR

For assay [9], the system named is zebrafish Peroxisome Proliferator-activated Receptor gamma (PPARg), gene 557037. The assay is described as follows: ATG_zfPPARg_XSP2: Attagene TRANS-FACTORIAL Multi-Species (XSP2) HepG2 Assay for zebrafish Peroxisome Proliferator-activated Receptor gamma (PPARg) (AID 2283833).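 Further: reporter mRNA from a zebrafish PPARg GAL4 chimera measured by RT-PCR and capillary electrophoresis; actives increase reporter signal over DMSO so AC50 reflects activation.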 The essentials: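 Transfect HepG2 with multiplexed GAL4-UAS reporter constructs; dose chemical 24 h; isolate RNA, reverse-transcribe, PCR-amplify, label and digest reporter products; resolve by capillary electrophoresis. Activity taken as increase over DMSO.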

Assay [10] deals with turtle Thyroid Hormone Receptor, alpha (TRa), gene 101949057. Description: ATG_trTRa_XSP2: Attagene TRANS-FACTORIAL Multi-Species (XSP1) HepG2 Assay for turtle Thyroid Hormone Receptor, alpha (TRa) (AID 2283834).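 Further: hits raise reporter mRNA over the DMSO baseline so AC50 marks activators.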 An outline of the steps:
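Readout: reporter mRNA induction, fluorescence after RT-PCR, HpaI digestion and capillary electrophoresis. Transiently transfected HepG2, exogenous NR-Gal4 chimera driving GAL4-UAS reporter, 24 h compound exposure. Activity fitted upward relative to DMSO baseline.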

The nature of assay [11]: ATG_M_61_XSP2: Attagene TRANS-FACTORIAL Multi-Species (XSP2) HepG2 Assay for M61 Transcription Factor (Internal Marker) (AID 2283835; active means hit-call score of the fitted dose curve at least 0.9, where 1 is the maximum; inactive means score below 0.9;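 further: active means a rise in signal above the DMSO baseline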). The essentials: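 First, HepG2 cells are transfected with reporter units under GAL4-UAS control. Next, chemicals are applied for 24 h. Then total RNA is reverse-transcribed, amplified, fluorescently labelled and sized by capillary electrophoresis, with gain of signal scored against DMSO.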

Assay [12] has as its target zebrafish Thyroid Hormone Receptor beta (TRb), thrb (gene 30607) (UniProt Q9PVE4). Description: ATG_zfTRb_XSP2: Attagene TRANS-FACTORIAL Multi-Species (XSP1) HepG2 Assay for zebrafish Thyroid Hormone Receptor beta (TRb) (AID 2283836). An outline of the steps: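 Human liver HepG2, transient MRTU transfection (NR-Gal4 chimeras, GAL4-UAS reporters); 24 h compound exposure; total RNA → oligo(dT) RT → PCR → 6-FAM label → HpaI cut → CE fluorescence. DMSO = negative control/baseline.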

Assay [13] in a line: ATG_XTT_Cytotoxicity_XSP2: Cytotoxicity Assessment in the Attagene TRANS-FACTORIAL Multi-Species (XSP2) HepG2 Assay (AID 2283837). The essentials:
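HepG2 cells, transiently transfected with multiple reporter constructs, exposed to chemical for 24 h. Cell number assessed with XTT fluorescence read-out; loss of signal fitted relative to DMSO.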

For assay [14], the target named is human Thyroid hormone Receptor alpha (TRa), THRA (gene 7067) (UniProt P10827). The assay is described as follows: ATG_hTRa_XSP2: Attagene TRANS-FACTORIAL Multi-Species (XSP2) HepG2 Assay for human Thyroid hormone Receptor alpha (TRa) (AID 2283838). An outline of the steps:
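HepG2 cells were transiently transfected with GAL4-UAS reporter units for chimeric human TRa-Gal4 and dosed for 24 hours, with 3 nM 6-alpha-fluorotestosterone and 1.5 nM norgestrel present. Reporter mRNA was quantified by RT-PCR, FAM labelling and capillary electrophoresis, with gain of signal fitted versus DMSO.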

Assay [15] concerns the target frog Thyroid hormone Receptor alpha (TRa), thra-a (gene 397942) (UniProt P15204). The assay is described as follows: ATG_frTRa_XSP2: Attagene TRANS-FACTORIAL Multi-Species (XSP2) HepG2 Assay for frog Thyroid hormone Receptor alpha (TRa) (AID 2283839). The essentials: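 Read-out: fluorescent reporter-transcript fragments resolved by capillary electrophoresis after RT-PCR and HpaI cut. Human HepG2 liver cells carry a transfected frog TRα-Gal4 chimera driving a UAS reporter; 24 h exposure, DMSO baseline, positive-direction fit.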

The target of assay [16] is human Thyroid hormone Receptor beta (TRb), THRB (gene 7068) (UniProt P10828). Description: ATG_hTRb_XSP2: Attagene TRANS-FACTORIAL Multi-Species (XSP2) HepG2 Assay for human Thyroid hormone Receptor beta (TRb) (AID 2283840).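 Further: actives raise reporter mRNA so potency reflects agonist-like gain of signal.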 The essentials:
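Read-out: reporter mRNA induction (RT-PCR, 6-FAM labeling, capillary electrophoresis), gain-of-signal relative to DMSO baseline. Transiently transfected HepG2 TRANS multiplex (NR-Gal4 chimeras, GAL4-UAS reporters), 24 h chemical exposure; medium contained 3 nM 6-alpha-fluorotestosterone plus 1.5 nM norgestrel.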

Assay [17] is described as follows: ATG_M_32_XSP2: Attagene TRANS-FACTORIAL Multi-Species (XSP2) HepG2 Assay for M19 Transcription Factor (Internal Marker) (AID 2283826). An outline of the steps: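 Read-out: fluorescent reporter mRNA fragments resolved by capillary electrophoresis after RT-PCR, gain-of-signal versus DMSO baseline. Cells were human HepG2 carrying transfected multi-reporter units, exposed 24 h. Medium contained 3 nM 6-alpha-fluorotestosterone plus 1.5 nM norgestrel.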

Each structure is given as a SMILES string. Values joined by “and” are separate entries in the source; they are usually repeats but may differ in a detail not shown here. Identical values can stand only once. Records with an inconclusive call do not appear. Some structures have more than one record in an assay (separate samples or runs), and their calls can disagree. Active and inactive are the calls of the source. How the source made its calls, unless noted: active means hit-call score of the fitted dose curve at least 0.9, where 1 is the maximum; inconclusive means response in the unintended direction; inactive means score below 0.9.

mouse Peroxisome Proliferator-activated Receptor gamma (PPARg), Pparg (gene 19016), sequence (P37238 whole entry, looked up, the tested form may be a part): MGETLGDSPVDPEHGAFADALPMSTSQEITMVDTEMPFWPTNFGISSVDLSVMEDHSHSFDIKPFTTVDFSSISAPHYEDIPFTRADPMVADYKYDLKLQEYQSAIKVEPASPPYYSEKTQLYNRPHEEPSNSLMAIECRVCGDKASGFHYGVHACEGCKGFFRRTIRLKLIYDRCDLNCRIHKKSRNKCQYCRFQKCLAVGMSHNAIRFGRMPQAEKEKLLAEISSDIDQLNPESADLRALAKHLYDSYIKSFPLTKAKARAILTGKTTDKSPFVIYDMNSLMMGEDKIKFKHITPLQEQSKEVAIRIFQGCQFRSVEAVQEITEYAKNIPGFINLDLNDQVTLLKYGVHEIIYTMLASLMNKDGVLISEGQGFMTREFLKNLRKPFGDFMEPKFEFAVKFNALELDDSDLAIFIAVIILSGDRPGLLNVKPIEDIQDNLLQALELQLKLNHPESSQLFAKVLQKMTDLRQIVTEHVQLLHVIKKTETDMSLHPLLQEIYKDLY
zebrafish Thyroid Hormone Receptor beta (TRb), thrb (gene 30607), sequence (Q9PVE4 whole entry, looked up, the tested form may be a part): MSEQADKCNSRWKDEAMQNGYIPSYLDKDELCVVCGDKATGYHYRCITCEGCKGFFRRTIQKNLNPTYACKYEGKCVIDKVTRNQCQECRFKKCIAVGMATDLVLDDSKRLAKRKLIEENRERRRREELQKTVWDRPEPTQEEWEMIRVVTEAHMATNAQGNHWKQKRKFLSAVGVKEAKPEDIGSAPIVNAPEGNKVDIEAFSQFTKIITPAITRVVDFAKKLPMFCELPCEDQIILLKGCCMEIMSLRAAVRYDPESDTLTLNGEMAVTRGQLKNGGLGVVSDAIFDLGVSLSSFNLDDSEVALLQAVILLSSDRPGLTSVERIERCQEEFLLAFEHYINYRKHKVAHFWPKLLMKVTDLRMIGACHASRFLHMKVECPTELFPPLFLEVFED
frog Thyroid hormone Receptor alpha (TRa), thra-a (gene 397942), sequence (P15204 whole entry, looked up, the tested form may be a part): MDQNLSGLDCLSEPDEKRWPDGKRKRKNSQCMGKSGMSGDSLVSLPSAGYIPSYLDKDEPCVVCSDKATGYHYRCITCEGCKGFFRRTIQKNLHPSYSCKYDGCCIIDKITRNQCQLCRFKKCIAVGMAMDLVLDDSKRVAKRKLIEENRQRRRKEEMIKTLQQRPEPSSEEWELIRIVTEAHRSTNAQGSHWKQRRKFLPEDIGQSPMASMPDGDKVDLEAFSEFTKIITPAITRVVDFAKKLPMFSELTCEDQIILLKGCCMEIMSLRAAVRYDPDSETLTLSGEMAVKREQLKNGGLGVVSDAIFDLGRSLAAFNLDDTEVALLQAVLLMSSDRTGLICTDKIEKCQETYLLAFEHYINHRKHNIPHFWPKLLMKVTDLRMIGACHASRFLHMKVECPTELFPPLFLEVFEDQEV
Nuclear receptor subfamily 1 group I member 2 (Mus musculus), sequence (O54915 whole entry, looked up, the tested form may be a part): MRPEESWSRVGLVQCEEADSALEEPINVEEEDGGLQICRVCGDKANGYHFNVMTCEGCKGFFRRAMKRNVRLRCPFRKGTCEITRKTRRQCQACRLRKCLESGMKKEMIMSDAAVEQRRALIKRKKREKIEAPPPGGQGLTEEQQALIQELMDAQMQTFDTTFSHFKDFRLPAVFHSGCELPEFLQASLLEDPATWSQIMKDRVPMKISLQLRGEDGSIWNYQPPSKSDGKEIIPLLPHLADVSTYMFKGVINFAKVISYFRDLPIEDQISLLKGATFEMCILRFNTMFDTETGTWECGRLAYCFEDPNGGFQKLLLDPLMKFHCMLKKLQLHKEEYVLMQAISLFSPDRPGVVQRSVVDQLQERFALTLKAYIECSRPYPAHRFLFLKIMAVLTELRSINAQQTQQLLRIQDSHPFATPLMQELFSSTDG
human Thyroid hormone Receptor alpha (TRa), THRA (gene 7067), sequence (P10827 whole entry, looked up, the tested form may be a part): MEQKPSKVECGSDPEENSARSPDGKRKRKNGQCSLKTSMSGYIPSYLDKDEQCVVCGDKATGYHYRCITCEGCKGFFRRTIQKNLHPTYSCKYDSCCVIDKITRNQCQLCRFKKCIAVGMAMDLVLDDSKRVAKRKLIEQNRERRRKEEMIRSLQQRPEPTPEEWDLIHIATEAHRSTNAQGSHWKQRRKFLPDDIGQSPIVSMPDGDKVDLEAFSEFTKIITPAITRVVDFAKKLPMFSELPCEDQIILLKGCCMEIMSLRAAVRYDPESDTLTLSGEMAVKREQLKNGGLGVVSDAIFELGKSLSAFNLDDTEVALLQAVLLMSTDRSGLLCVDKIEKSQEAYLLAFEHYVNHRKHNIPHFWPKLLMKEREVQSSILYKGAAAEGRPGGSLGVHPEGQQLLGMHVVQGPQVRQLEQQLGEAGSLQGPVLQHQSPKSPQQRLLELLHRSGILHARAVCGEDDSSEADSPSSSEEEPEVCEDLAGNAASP
human Thyroid hormone Receptor beta (TRb), THRB (gene 7068), sequence (P10828 whole entry, looked up, the tested form may be a part): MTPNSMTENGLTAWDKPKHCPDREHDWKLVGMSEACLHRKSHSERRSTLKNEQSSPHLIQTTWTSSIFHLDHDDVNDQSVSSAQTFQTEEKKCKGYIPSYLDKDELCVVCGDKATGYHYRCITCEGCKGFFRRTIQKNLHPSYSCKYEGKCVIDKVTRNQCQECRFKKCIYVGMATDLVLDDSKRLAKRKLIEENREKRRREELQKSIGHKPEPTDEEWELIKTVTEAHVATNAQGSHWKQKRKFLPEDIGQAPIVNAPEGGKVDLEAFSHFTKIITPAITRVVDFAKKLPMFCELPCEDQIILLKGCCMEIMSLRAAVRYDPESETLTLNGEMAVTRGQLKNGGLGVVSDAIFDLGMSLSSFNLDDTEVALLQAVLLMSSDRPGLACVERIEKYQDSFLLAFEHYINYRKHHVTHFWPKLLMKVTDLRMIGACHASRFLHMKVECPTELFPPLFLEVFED

On to `CC(COc1ccc(Oc2ccccc2)cc1)Oc1ccccn1` (stereo not given), for which the result in assay [1] was inactive.

Usually AC50 stands for the midpoint of the concentration-response curve, whichever way the signal moves. As to `CON=C(C(=O)OC)c1ccccc1CON=C(C)c1cccc(C(F)(F)F)c1`, the AC50 in assay [1] was 2.05 µM (active).

Regarding `CCOP(=S)(OCC)OC(Cl)C(Cl)(Cl)Cl` (stereo not given), in assay [1], the result was inactive.

In the case of `CCC(=O)Nc1ccc(Cl)c(Cl)c1`, the AC50 is 38 µM (active) in assay [2]; 170 µM (active) in assay [3]; 27.2 µM (active) in [5]; 39.7 µM (active) in [6]; 27.6 µM (active) and 24.3 µM (active) in [7]; 165 µM (active) in [14]. Besides, the molecule was classed as inactive in assay [2], in assay [3], in [4], in [6], in [8] and in [9]. The molecule was called inactive in assay [10], in assay [11], in assay [12], in assay [13], in assay [14] and in assay [15]. For the same molecule, the call in assay [16] and in [1] was inactive.

For the molecule `CSc1nc(NC(C)C)nc(NC(C)C)n1`, the outcome in assay [1] was inactive.

For the molecule `CSC1=N[C@@](C)(c2ccccc2)C(=O)N1Nc1ccccc1`, the result in assay [1] was inactive.

As for `CCOP(=O)(NC(C)C)Oc1ccc(SC)c(C)c1` (stereo not given), the AC50 in assay [2] is 148 µM (active) and 8.45 µM (active); in assay [3], 65.5 µM (active) and 43.8 µM (active); in assay [4], 100 µM (active) and 69 µM (active); in [5] it was 43.6 µM (active) and 36.6 µM (active); in assay [6] it was 31.6 µM (active) and 38.4 µM (active); in [7], 4.34 µM (active) and 4.75 µM (active). Further, the AC50 in assay [9] is 100 µM (active). Also, the outcome in [17], in assay [8], in assay [9], in assay [10], in [11] and in assay [12] was inactive. The result in [13] and in [15] was inactive.

The values are drawn from PubChem BioAssay (EPA / NIEHS).
